# Results published in PubChem BioAssay (NCI).
# This is part of a sample that, as a whole, favours compounds with a hit. Of some 83,000 tested, about 20% had one in any assay.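 Treatment: one concentration, 48 hours, 96-well format. Scoring: percent growth, with anything below 10 considered active.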 A number with no mark means an inactive call. The source made the active and inactive calls.
# Experiments:
# Experiment in all cases: NCI-60 one-dose screen, 48 h (100 = growth as untreated, 0 = no growth, -100 = all killed)
# [1] = tested on: HCT-15 colon; conditions: 10 µM unless noted
# [2] = tested on: HT29 colon; conditions: 10 µM unless noted
# [3] = tested on: SNB-75 CNS; conditions: 10 µM unless noted
# [4] = tested on: SNB-19 CNS; conditions: 10 µM unless noted
# [5] = tested on: U251 CNS; conditions: 10 µM unless noted
# [6] = tested on: SK-MEL-5 melanoma; conditions: 10 µM unless noted
# [7] = tested on: UACC-62 melanoma; conditions: 10 µM unless noted
# [8] = tested on: SK-MEL-28 melanoma; conditions: 10 µM unless noted
# [9] = tested on: PC-3 prostate; conditions: 10 µM unless noted
# [10] = tested on: LOX IMVI melanoma; conditions: 10 µM
SMILES,growth [1],growth [2],growth [3],growth [4],growth [5],growth [6],growth [7],growth [8],growth [9],growth [10]
O=C(Cn1c2c(sc1=O)[C@H]1[C@@H](O)[C@@H](O)[C@H](O)[C@@H]1CS2)N1CCOCC1,107%,106%,82.3%,103%,99.2%,102%,101%,107%,,
NS(=O)(=O)c1ccc(-n2cc(-c3cccc(NC(=O)c4cc(Cl)cc(Cl)c4)c3)nn2)cc1,94.7%,32.1%,86.2%,68.6%,-45.9% (active),,69.6%,45.3%,69.7%,2.52% (active)
CN1CCN(c2ccc(C(=O)/C=C/c3cc(C(F)(F)F)cc(C(F)(F)F)c3)cc2)CC1,-84.2% (active),-3.47% (active),-82.3% (active),-85% (active),-94.9% (active),,-85.4% (active),-96.8% (active),-26.4% (active),-89.7% (active)
COc1ccc(NC(=O)Cn2c(/C=C/c3cccc([N+](=O)[O-])c3)nc3ccccc3c2=O)cc1,78.2%,88%,1.99% (active),72.9%,36.1%,,51.5%,93.7%,94%,50.8%
CN1CCN(c2ccc3c(c2)nc(NNC(=O)c2cnccn2)c2cccn23)CC1,-51% (active),6.95% (active),28.7%,20%,-19.1% (active),,-17.9% (active),-15% (active),11.7%,-43.8% (active)
O=C1N/C(=N\c2nccs2)S/C1=C\C=C/c1ccccc1,28.1%,25.5%,83.5%,26.6%,8.95% (active),,-24% (active),18%,46.6%,28.3%
COc1ccc(C(=O)/C=C/c2cccc3ccccc23)cc1S(N)(=O)=O,-65.3% (active),-39.5% (active),51.2%,10.5%,-93.9% (active),,-58% (active),-50.8% (active),12.8%,-84.2% (active)
COc1cc(OC)c2c3nc4cc(C)c(C)cc4nc3n(CCN(C)C)c2c1,-27.9% (active),49.9%,78.3%,70.5%,87.7%,69.8%,99.1%,66.5%,,
N#Cc1c(NCc2ccccc2)n[nH]c1Nc1ccccc1,42.4%,84.3%,57.4%,54.8%,45.9%,,64.9%,79.1%,40.1%,58.4%
COc1ccc(C(=O)/C=C/c2ccc(Oc3nc(Nc4ccc(F)cc4)nc(N(C)C)n3)c(OC)c2)cc1,33.8%,59%,66.4%,63.4%,11.4%,32.9%,41%,76.7%,,
CCN1CCN(Cc2ccc(C(=O)Nc3cccc(C#Cc4cccc5[nH]nc(N)c45)c3)cc2C(F)(F)F)CC1,-87.6% (active),-10.5% (active),-62% (active),-88.7% (active),-94.6% (active),,-74.7% (active),-95% (active),-14% (active),-92.6% (active)
NS(=O)(=O)c1ccc(-n2cc(-c3cccc(NC(=O)c4cc(N5CCOCC5)cc(C(F)(F)F)c4)c3)nn2)cc1,105%,103%,33.1%,40.8%,7.62% (active),,41.1%,36.9%,70.6%,46.8%
CNS(=O)(=O)c1ccc(Nc2ccc(C(F)(F)F)cc2)c(-c2cn(C)cn2)c1,34.5%,49.6%,90.9%,49.5%,51.1%,60.1%,37.1%,74.8%,,43.1%
COc1cc(OC)cc(C(=O)Nc2cccc(-c3cn(-c4ccc(S(N)(=O)=O)cc4)nn3)c2)c1,92.2%,114%,51.7%,17.8%,32.2%,,80.4%,81.1%,91.4%,69.3%
COc1ccc(C(=O)/C=C/c2cccnc2)cc1S(N)(=O)=O,4.61% (active),24%,64.2%,45.4%,11.2%,,74.8%,65.7%,78.4%,-15.3% (active)
Cc1cc2nc3c([nH]c2cc1C)c1ccc(=O)cc1n3CCN(C)C,19.3%,23.4%,63.2%,38.2%,40%,41.5%,65.8%,51.4%,,
O=C(NNc1nc2cc(F)ccc2n2c(CN3CC4CNCC4C3)ccc12)c1ccncn1 (stereo not drawn),28.9%,31.7%,49%,22.2%,9.87% (active),,-13.4% (active),23.2%,32.6%,6.59% (active)
CN1CCN(Cc2ccc(C(=O)Nc3cccc(C#Cc4cccc5[nH]nc(N)c45)c3)cc2C(F)(F)F)CC1,-93.9% (active),-50.3% (active),-82.5% (active),-89.7% (active),-79.2% (active),,-88% (active),-97.4% (active),-22.9% (active),-92% (active)
C#CCOc1cc(N(CC)CC)ccc1C(C(=O)NC(C)(C)C)N(C(=O)C1CCc2cc(F)ccc2O1)c1ccccc1Br (stereo not drawn),50.2%,51.1%,97.5%,56.5%,48.6%,56.8%,40.8%,64.8%,,31.7%
N#Cc1c(-c2ccc(Br)cc2)nc2n[nH]c(-c3ccc(Br)cc3)c2c1-c1ccc(C(F)(F)F)cc1,5.75% (active),20.6%,-3.08% (active),20.5%,20.7%,14.3%,0.103% (active),49.5%,,
COc1ccc(C(=O)/C=C/c2c(F)cccc2Cl)cc1S(N)(=O)=O,-11.9% (active),8.46% (active),29.7%,19.6%,-86.8% (active),,15.4%,-4.35% (active),18.8%,-69.1% (active)
C/C(=N\Nc1ccc(S(N)(=O)=O)cc1)c1ccc(N=Nc2c(Nc3ccccc3)[nH][nH]c2=O)cc1,36.7%,4.54% (active),21%,-5.15% (active),-46.7% (active),,-40.7% (active),-54.1% (active),20%,-41.2% (active)
CCOP(=O)(OCCCl)c1nc(-c2ccc(C)cc2)oc1NCc1ccccc1 (stereo not drawn),57.6%,81.7%,69.9%,65.8%,74.6%,84.8%,60.4%,108%,,
COCOc1cc2c(=O)c(C)c(C(=O)N[C@@H](Cc3ccccc3)C(O)C(=O)NCc3ccccc3)oc2cc1OC (stereo partly drawn),84.3%,43.3%,3.85% (active),15.7%,-36.6% (active),10.6%,-14.8% (active),38.9%,,
COc1cc(OC)cc(-c2cc3ccc(N(C)C)cc3c(=O)[nH]2)c1,18.9%,12.4%,57.3%,35.5%,7.67% (active),,51.8%,61.3%,35.7%,23%
CC(=O)OC[C@@]1(C)C2CC[C@]3(C)C(CC=C4C5CC(C)(C)CC[C@]5(C(=O)Nc5ccc(F)cc5)CC[C@]43C)[C@@]2(C)C[C@@H](OC(C)=O)[C@@H]1OC(C)=O (stereo partly drawn),33.8%,34.7%,54.4%,,40.3%,8.24% (active),30.3%,58.6%,34.5%,11.1%
CC1CN(c2oc(-c3ccc([N+](=O)[O-])cc3)nc2C#N)CC(C)O1 (stereo not drawn),97.1%,112%,98.8%,92.2%,,104%,84%,105%,96.7%,95.6%
COc1cc2oc(-c3cccc(C(=O)Nc4ccc(Cl)cc4)c3)cc(=O)c2c(OCCNC(=O)[C@H](CO)NC(=O)OC(C)(C)C)c1OC,16.5%,-26.9% (active),74.5%,,24%,-75.2% (active),7.14% (active),-23.8% (active),12.9%,-67.5% (active)
O=C(/C=C/c1ccc(O)c(O)c1)NC1CCOC1O (stereo not drawn),94.6%,113%,91.6%,98.8%,,103%,104%,107%,95.4%,
